# Results from PubChem BioAssay (NCI).
# Several values for one entry are separate records, joined by “and”; a condition that tells them apart may be missing. Equal values may be shown once. Compounds without any hit were thinned out: in the full panel of roughly 83,000, 20% have a hit.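 Testing used 96-well plates and a 48-hour single-concentration exposure. Example: -40 means 40% of the starting cells died.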 Activity calls are given as the source filed them. Rule for the calls: active = growth percent below 10; inactive = the rest.
# System: HL-60(TB) leukemia
# Assay: NCI-60 one-dose screen, 48 h (100 = growth as untreated, 0 = no growth, -100 = all killed)
# Details: 10 µM unless noted
row,SMILES,growth
1,CNC(=O)Cc1nc(-c2cccc(NS(=O)(=O)c3c(F)cccc3F)c2F)c(-c2ccnc(Nc3ccccc3)n2)s1,57.8% (inactive)
2,O=C1Nc2ccc(C(=O)O)c(O)c2C1=O,99.8% (inactive)
3,Cc1cc(C(c2ccccc2)c2ccccc2)ccc1NS(=O)(=O)c1ccccc1,78.5% (inactive)
4,N#CC1=C(N)Oc2c(sc3c(Br)cccc23)C1c1ccc(F)cc1 (centres undefined),-25.6% (active)
5,N#CCCn1cnc2c(N)ncnc21,98.6% (inactive)
6,Cc1cc(O)c2c(c1O)C(=O)C13C(=C2O)C(=O)C2C(O)C1C1C(O)C3C(=O)C3=C(O)c4c(O)cc(C)c(O)c4C(=O)C321 (centres undefined),-19.7% (active)
7,CC(c1ccccc1)n1ccnc1CO (centres undefined),101% (inactive)
8,Clc1ccc(Sc2cnc(-c3ccccc3)o2)cc1,99.5% (inactive)
9,CC(C)(C)[Si](C)(C)OC1[C@@H](COC(N)=O)O[C@@H](n2cnc3c(N)ncnc32)[C@H]1O[Si](C)(C)C(C)(C)C (some centres undefined),-18% (active)
10,CC1=C[C@H]2c3c(c(O)c(O)c4oc5cc(O)cc(O)c5c(=O)c34)[C@H](c3cc(O)c(O)c4oc5cc(O)cc(O)c5c(=O)c34)[C@H]2C(C)(C)C1,2.23% (active) and -3.82% (active)
11,COc1ccc(-c2csc(NC(=O)CSc3nc(-c4ccccc4)cc(=O)[nH]3)n2)cc1,52.4% (inactive)
12,O=c1c2cc(F)ccc2sc2c(Nc3ccncc3)nc3ccccc3c12,6.35% (active)
13,CN(C)CCCOc1ccc(OCCCN(C)C)c2c1C(=O)c1ccccc1C2=O,5.97% (active)
14,Fc1ccc2nc(-c3cc(-c4ccc5c(c4)OCO5)n[nH]3)[nH]c2c1,13.9% (inactive)
15,NC(CSSCC(N)C(=O)O)C(=O)O (centres undefined),-12.8% (active)
16,COc1ccc(C2C=C(c3ccc(OC)c(OC)c3)N=C3SC=C(C)N32)c(Br)c1 (centres undefined),101% (inactive)
17,O=C(CCN1CCCC1)Nc1ccc2c(NCc3ccc(F)cc3)c3ccccc3nc2c1,-47.3% (active)
18,O=C(CCCCC1CCSS1)Nc1ncnc2n[nH]c(-c3ccc(Oc4ccccc4)cc3)c12 (centres undefined),78.8% (inactive)
19,O=C(OCC1CC2(Cl)C(Cl)=C(Cl)C1(Cl)C2(Cl)Cl)C1C(C(=O)OCC2CC3(Cl)C(Cl)=C(Cl)C2(Cl)C3(Cl)Cl)C2(Cl)C(Cl)=C(Cl)C1(Cl)C2(Cl)Cl (centres undefined),89.3% (inactive)
20,COCC(N)=O,90% (inactive)

row,SMILES,growth
1,COc1ccc(C(=O)N2NC(=O)/C(=C/c3ccc(Br)cc3)N=C2c2ccccc2)cc1,4.51% (active)
2,CCOC(=O)c1ccc(Nc2sc(C(=O)c3ccc(Br)cc3)c(N)c2C#N)cc1,-2.85% (active)
3,Cc1ccc(S(=O)(=O)n2ccnc2)cc1,124% (inactive)
4,Cc1c(C(=O)NO)sc2ncnc(Nc3ccc(NC(=S)Nc4ccccc4)cc3)c12,103% (inactive)
5,CCOc1ccccc1/C=N\N=C\c1ccccc1O,30.6% (inactive)
6,CC(=O)c1ccc(NC(=O)Nc2ccc(S(=O)(=O)Nc3ccc(Cl)nn3)cc2)cc1,109% (inactive)
7,O=C1NC(=S)S/C1=C\c1cc(Br)ccc1O,83.9% (inactive)
8,c1ccc(NCc2ccc3c(c2)OCO3)cc1,94.6% (inactive) and 96.1% (inactive)
9,O=C1/C(=C\c2ccc3nccnc3c2)SC(=S)N1CCc1ccc(O)cc1,75.6% (inactive)
10,COc1ccc(-c2csc(N(C(=O)N3CCN(c4cc5c(cc4F)c(=O)c(C(=O)O)cn5C4CC4)CC3)c3ccccc3)n2)cc1,-29.6% (active)
11,COCCc1ccc(OCC(O)CNC(C)C)cc1 (centres undefined),94.2% (inactive)
12,CC(C)c1[nH]ncc1-c1nc2ccc3[nH]ncc3c2c2c1CCCC2,13.4% (inactive)
13,O=S(=O)(NCCCNc1nccc(-c2c(-c3cccc(O)c3)nc3occn23)n1)c1ccc(F)cc1,72.3% (inactive)
14,O=C1C(=O)c2ccccc2C(O)=C1CCCc1ccc(C2CCCCCC2)cc1,45.6% (inactive)
15,C=CCOc1c(Br)cc(Br)cc1Br,76.2% (inactive)
16,COc1ccc(C2NC(=O)Nc3ccccc32)c(OC)c1 (centres undefined),93.2% (inactive)
17,CCCCCCCCCCCC(=O)OCCNC(=O)C[n+]1ccccc1,100% (inactive)
18,Cn1cc(-c2csc(-c3cn(CCCN4CCCCC4)c4ccc(F)cc34)n2)c2cccnc21,56.3% (inactive)
19,C=C(CBr)[C@@H]1CC[C@]2(COC(C)=O)CC[C@]3(C)[C@H](CC[C@@H]4[C@@]5(C)CCCNC(C)(C)[C@@H]5CC[C@]43C)[C@@H]12,-8.09% (active)
